# High-throughput results as filed in PubChem BioAssay.
# Pol beta inh – DNA polymerase beta (human) inhibition; P06746; Pol beta primer extension/strand displacement, fluorescence kinetic; Potency, µM (series often up to 114 µM), usual class: inhibitors; 340,000 compounds, 1.3% hits; AID 485314
#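 Enzyme-only controls used 10 nM Pol beta; buffer lacking enzyme served as negative control. Compound preincubated 15 min, then 50 nM substrate added; 0 and 10 min reads at room temperature.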
# POLI inh – DNA polymerase iota (human) inhibition; Potency, µM (highest dose often 115 µM), most hits filed as inhibitors; Pol iota fluorescent replication assay, 10 min; AID 588590; 390,000 compounds, 1% hits; Q9UNA4
#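 Pol iota at 10 nM preincubated 15 min with compounds at room temperature; reaction started with fluorescent substrate, 50 nM final. Fluorescence read kinetically at 0 and 10 min; buffer-only wells as negative control.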
# PI4K2A block – inhibitors of human PI4K2A. AID 1346378. 420,000 compounds, 0.13% hits. purified PI4K2A, ADP-Glo luminescence, 1 h; active compounds read low. Q9BTU6. activity change, negative = inhibition, % at 76.9 µM; in the data active = activity change below about -50%; inconclusive = mostly about -30% to -49%
# Target sequence (Q9BTU6 whole entry, looked up): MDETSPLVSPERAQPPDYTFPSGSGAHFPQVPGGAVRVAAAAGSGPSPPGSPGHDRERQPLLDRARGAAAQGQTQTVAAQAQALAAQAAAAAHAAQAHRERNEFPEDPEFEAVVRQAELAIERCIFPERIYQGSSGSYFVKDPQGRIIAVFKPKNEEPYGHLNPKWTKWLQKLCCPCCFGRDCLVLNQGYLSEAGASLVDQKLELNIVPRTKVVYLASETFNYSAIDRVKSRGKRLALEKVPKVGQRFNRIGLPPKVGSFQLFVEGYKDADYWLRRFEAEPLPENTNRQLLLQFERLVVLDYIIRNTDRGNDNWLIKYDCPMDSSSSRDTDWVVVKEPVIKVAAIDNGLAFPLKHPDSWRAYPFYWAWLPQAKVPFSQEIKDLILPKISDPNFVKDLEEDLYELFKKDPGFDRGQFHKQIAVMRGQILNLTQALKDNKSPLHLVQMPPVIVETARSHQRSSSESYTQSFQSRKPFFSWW
#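 Compounds are screened against recombinant PI4K2A using PI as substrate and ATP, the latter dispensed at 300 microM. Reactions run one hour at ambient temperature before ADP-Glo detection; full inhibition defined by wells lacking enzyme.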
# PI5P4K alpha inh – inhibitors of human PI5P4K alpha; P48426; PI5P4Kalpha enzyme, ADP-Glo luminescence, 60 min; active compounds read low; max response, %; 330,000 compounds, 1.2% hits; active = max response of -50% or lower; inconclusive = between -30% and -50%; inactive = -30% or higher; also: value at the top dose of about 77 µM
#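 ADP-Glo luminescence end-point read after a 60 min room-temperature kinase reaction of PI5P4Kalpha plus substrate, initiated with ATP at 5 microM final. Buffer: 0.038 M HEPES pH 7.4, EGTA, 0.1% CHAPS, 5% DMSO.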
# Pol eta inh-1 – inhibitors of human DNA polymerase eta | recombinant Pol eta, fluorescent DNA replication assay | Potency, µM (series often up to 114 µM), hits mostly inhibitors | 390,000 compounds, 1.2% hits | AID 588591
#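 Fluorescent replication assay: 50 nM final substrate added after a 15 min room-temperature compound preincubation with 10 nM enzyme. Signal taken at 0 min and again at 10 min.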
# Pol kappa inh-1 – blocks human DNA polymerase kappa activity | Q9UBT6 | Potency, µM (titrated, usually from 107 µM), actives largely listed as inhibitors | 400,000 compounds, 0.53% hits | purified Pol kappa, fluorescent DNA synthesis assay, 10 min
#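 10 nM Pol kappa preincubated 15 min at room temperature with compounds, then reaction started with substrate at 50 nM final. Fluorescence read kinetically at 0 and 10 min; buffer-only wells served as negative control.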
# PGK validate – TbPGK inhibition, hit validation; shares compounds with Pol kappa inh-1; TbPGK coupled GAPDH assay, Kinase-Glo luminescence; Potency, µM (doses to about 57.5 µM), most hits filed as inhibitors; AID 686980; 500 compounds, 79% hits; also: nearly all actives have a fitted effect of over 65% in size
# Pol iota confirm – Confirm cherry-picked inhibitors of human polymerase iota | shares compounds with Pol kappa inh-1 | Pol iota primer extension, TAMRA/BHQ fluorescence | Potency, µM, usual class: inhibitors | 1,500 compounds, 77% hits
# Pol kappa inh-2 – Pol kappa (human) inhibition, cherry-pick confirmation; purified Pol-kappa, fluorescent strand-displacement substrate; Potency, µM, usual class: inhibitors; shares compounds with Pol eta inh-1; 920 compounds, 76% hits
# Pol eta inh-2 – Pol eta (human) inhibition, cherry-pick confirmation | shares compounds with Pol eta inh-1 | Pol eta primer extension, TAMRA/BHQ fluorescence, 10 min | Potency, µM, hits mostly inhibitors | 2,600 compounds, 64% hits
# A number is an active result; . = inactive; ? = inconclusive; / = not tested or not shown. The list is not random: actives were taken first. Their share in the collection is about 2.8%. Unless noted, calls follow the shape of the dose curve; as a rule, active = well fitted curve in the direction sought with a large enough effect; inconclusive = small, poorly fitted or top-dose-only effect, or another doubt; inactive = no such curve, though single readings can be large; an effect the other way counts as inactive or inconclusive.
SMILES,Pol beta inh,POLI inh,PI4K2A block,PI5P4K alpha inh,Pol eta inh-1,Pol kappa inh-1,Pol iota confirm,Pol eta inh-2,others
Cc1ccc(S(=O)(=O)N2CCN(c3nc(-c4ccnnc4)nc4ccccc34)CC2)cc1,/,.,/,/,/,.,/,/,
C#CCSc1nc2sc3c(c2c(=O)n1C)CCC3,28µM,25µM,.,?,20µM,?,67,60,Pol kappa inh-2=34
O=C(O)COc1ccc2c(c1)O/C(=C\c1cccs1)C2=O,.,.,.,.,?,.,/,/,
Cc1ccc2nc(SCC(=O)c3ccccc3)nc(=O)n2c1,/,.,.,.,.,.,/,/,
Cc1cc(C)n2nc(C(=O)N/N=C/c3c4ccccc4cc4ccccc34)nc2n1,?,.,.,.,?,.,67,?,
Cc1ccc(S(=O)(=O)/N=C2\C=C(Nc3cccc(C(=O)O)c3)C(=O)c3ccccc32)cc1,?,4µM,.,.,32µM,.,75,48,
COc1ccccc1Cn1ccn(Cc2c(F)cccc2Cl)c(=O)c1=O,.,.,.,/,.,.,/,/,
COc1ccc(N2Cc3cccc(C(=O)Nc4cccc(F)c4)c3C2=O)cc1,14µM,79µM,.,/,/,?,38,76,Pol kappa inh-2=12
Cc1ccc(-c2ccc(/C=N/NC(=S)Nc3ccccc3)o2)cc1[N+](=O)[O-],.,.,.,/,.,.,/,/,
COc1cc(C2CC(=O)c3c(O)cc(O)cc3O2)ccc1O (stereo not drawn),?,.,.,.,.,.,/,/,
CCOc1c(OC(C)=O)ccc(/C=C/c2ccc3cccc(OC(C)=O)c3n2)c1[N+](=O)[O-],.,.,.,/,.,.,/,/,
O=C(O)C1CCCCC1C(=O)Nc1cccc(Br)c1 (stereo not drawn),/,45µM,.,?,13µM,?,75,38,Pol kappa inh-2=19
CCN(CCCNC(=O)c1cc2c(=O)[nH]c3ccc(C)cc3c2s1)Cc1ccccc1,.,.,.,/,.,.,/,/,
O=c1c(-c2ccc([N+](=O)[O-])cc2)coc2c(O)c(O)ccc12,?,8.9µM,.,.,3.2µM,7.1µM,/,8.5,PGK validate=2.6µM
Cc1cc(C)cc(NS(=O)(=O)c2ccc3[nH]cc(C(=O)NCCc4ccccc4)c(=O)c3c2)c1,.,.,.,/,.,.,/,/,
O=C(CCCCCn1c(SCc2ccncc2)nc2ccccc2c1=O)NCc1ccco1,40µM,14µM,.,/,79µM,?,47,76,
Cn1sc(=O)n(Cc2ccccc2)c1=O,/,/,/,/,/,.,/,/,
COc1cccc(/C=C/C(=O)OCC(=O)Nc2ccc(Cl)c(S(=O)(=O)N(C)C)c2)c1,.,.,.,.,.,.,/,/,
COc1ccc(-c2cc(C(F)(F)F)c3c(n2)sc2c(O)cc(=O)[nH]c23)c(OC)c1,56µM,?,-56,?,13µM,20µM,67,67,
Cc1ccc(S(=O)(=O)N2[C@@H](c3ccc(C(C)(C)C)cc3)C(C(=O)O)=CC[C@H]2c2ccc(Cl)cc2)cc1,/,?,.,?,79µM,?,?,?,Pol kappa inh-2=67
Cc1ccccc1NC(=O)CSc1ccsc1[N+](=O)[O-],20µM,11µM,.,-90,2.8µM,35µM,19,17,
Nc1ccc2nc(-c3cccc(-c4nc5ccc(N)cc5[nH]4)n3)[nH]c2c1,25µM,14µM,.,?,20µM,56µM,17,19,Pol kappa inh-2=27
COc1cccc(/C=N/Nc2ccccc2C(=O)O)c1O,.,.,.,.,.,.,/,/,
O=C(CSc1ccsc1[N+](=O)[O-])NCc1ccco1,?,?,.,-71,22µM,79µM,67,30,Pol kappa inh-2=42
O=C1NN(c2ccc(Cl)c(Cl)c2)C(=O)/C1=C/c1cccc(OC(=O)c2cccs2)c1,.,/,/,/,/,/,/,/,
SMILES,Pol beta inh,POLI inh,PI4K2A block,PI5P4K alpha inh,Pol eta inh-1,Pol kappa inh-1,Pol iota confirm,Pol eta inh-2,others
O=c1cc2oc3cc(O)c(O)cc3c(-c3ccccc3[N+](=O)[O-])c-2cc1O,0.32µM,?,?,-61,0.79µM,0.79µM,0.75,2.1,PGK validate=0.29µM
O=C(COc1ccc([N+](=O)[O-])cc1)NCc1cccnc1,.,.,.,.,.,.,/,/,
CCn1c(=O)c2c(nc(C=Cc3ccc(OC)c(OC)c3)n2C)n(CC)c1=O,/,/,.,/,/,/,/,/,
CC(=O)c1ccc(N2C(=O)N(Cc3cc(C)ccc3C)c3ccccc3S2(=O)=O)cc1,.,.,.,/,.,.,/,/,
COC(=O)[C@]12C[C@H](CC(=O)N3CCCC3)C(=O)N(Cc3ccc(Cl)cc3Cl)C1=C[C@H](C(C)(C)C)O[C@@H]2C,/,/,.,/,/,/,/,/,
C#CCN(C1CCCC1)S(=O)(=O)C=C,/,.,/,/,/,.,/,/,
O=C(O)C(c1ccccc1)N1C(=O)/C(=C\c2ccc(-c3ccc(Br)cc3)o2)SC1=S (stereo not drawn),?,11µM,.,?,?,?,42,27,
COC(=O)c1ccc([C@H]2Nc3ccc(S(=O)(=O)Nc4ccc(C)cc4)cc3[C@H]3C=CC[C@H]32)cc1,?,?,.,/,?,.,/,/,
C#Cc1ccc(-c2ccccc2F)cc1,/,/,.,/,/,/,/,/,
O=C(/C=C/c1ccco1)Nc1ccccc1C(=O)O,13µM,?,.,.,10µM,79µM,30,24,Pol kappa inh-2=7.5
COc1cccc(N=c2oc3ccc(OC)cc3cc2-c2nc3ccccc3[nH]2)c1,?,?,.,/,45µM,.,34,76,
O=C1OCC(c2ccccc2)=C1c1ccccc1,.,.,.,.,.,.,/,/,
CCc1ccc(-c2nc3c(=O)n(C)c(=O)nc-3n(CC)n2)cc1,/,.,/,/,/,.,2.1,1.5,
O=C(NCc1ccccc1)C1CCN(c2nc(-c3ccc(Br)cc3)cs2)CC1,/,/,.,/,/,/,/,/,
CC(C)[C@H](NC(=O)C1CC(=O)N(c2ccc3c(c2)OCO3)C1)C(=O)NC1CCCC1 (stereo partly drawn),?,.,.,.,32µM,.,?,76,
